Source: PubChem BioAssay (NCI)
The panel holds about 83,000 compounds, 20% with a hit somewhere; the sample as a whole holds those more often.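 The endpoint reported here, percent growth, reads 100 for growth as untreated, 0 for no net growth and -100 for all cells dead.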 A number with no mark means an inactive call. Active and inactive are the calls of the source. Rule for the calls: active = growth percent below 10; inactive = the rest.

Key:
Test in all cases: NCI-60 one-dose screen, 48 h (100 = growth as untreated, 0 = no growth, -100 = all killed)
Conditions in all cases: 10 µM
[1] = system: NCI-H23 lung
[2] = system: NCI-H226 lung
[3] = system: HOP-62 NSCLC
[4] = system: NCI-H460 lung
[5] = system: HOP-92 NSCLC
[6] = system: NCI-H522 lung
[7] = system: A549/ATCC NSCLC
[8] = system: 786-0 renal
[9] = system: COLO 205 colon

Structure (SMILES)	growth [1]	growth [2] [%]	growth [3]	growth [4]	growth [5]	growth [6]	growth [7]	growth [8]	growth [9]
Cc1ccc(NCCNCC(C)(C)O)c2c(=O)c3ccc(Cl)cc3sc12	52%	76.6	80.1%	-73.7% (active)	21%	49.4%	-42.9% (active)	54%	-79.2% (active)
COc1ccc2c(c1)C(CC(=O)NN)CCC2 (stereo not drawn)	92.7%	101	106%	109%	93.7%		93.4%	109%	113%
CN(C)c1nc(N)c2nccnc2n1	87.9%	105	111%	108%	101%		99.6%	109%	100%
O=C(NCCNC(=O)c1ccc(F)cc1)Nc1ccc(-n2cc(-c3ccncc3)c(-c3ccc(Cl)c(O)c3)n2)cc1	6.86% (active)	24.2	22.9%	-0.482% (active)	-19% (active)	-29.2% (active)	12.4%	-11.1% (active)	-80.8% (active)
CC(=O)OC/C=C(/C)C[P+](c1ccccc1)(c1ccccc1)c1ccccc1	80.1%	66	65.6%	40.3%	64.3%	74.6%	64.6%	74.5%	48.3%
Cc1ccc(C2NC(=S)N3C(c4ccc(C)cc4)NC(=S)N23)cc1 (stereo not drawn)	38.9%	63.1	-45.6% (active)	9.7% (active)	-3.05% (active)	-39.2% (active)	32%		44%
CC(C)=CCC/C(C)=C/CC/C(C)=C/CC/C=C(\C)CC/C=C(\C)CCC(=O)Nc1ccn(C2OC(CO)C(O)C2(F)F)c(=O)n1 (stereo not drawn)	25.3%	50.3	11.1%	6.85% (active)	10.2%	26.1%		-11.2% (active)	43.5%
O=C(CCc1nnc2sc(-c3cc(O)c(O)c(O)c3)nn12)c1nc2ccccc2[nH]1	88.9%	89.9	105%	105%	69.4%	98.3%	108%	107%	114%
